# From the supplement of paper PMC10037445
# “And” between values parts separate entries of the source, which are not always exact repeats. Equal values may be shown once. In all, about 2,900 compounds were measured (“NF-kB SEAP reporter activity, fold change vs agonist alone”: median about 0.99, highest 2% from about 2.6 on). The sample as a whole holds a higher share of the highest values than the screen did.
# Tests used:
# [1] = tested on: RAW-Dual; test: NF-kB SEAP reporter activity, fold change vs agonist alone; higher = enhanced NF-kB activity; conditions: library stock concentration (final ~1000-fold dilution): 10 mM
# Procedure, shortened: (§1)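 Supernatant from RAW-Dual macrophages was read after 20 hours for IRF by QuantiLuc luminescence and for NF-κB by QuantiBlue absorbance at 620 nm. The cells (50,000 cells/well in DMEM, 384-well plates, 37 °C, 5% CO2) had received 50 nL of library stock by pin tool and, 1 h later, a PRR agonist. Reporter activity is expressed relative to agonist-alone wells as fold change, and wells were flagged cytotoxic if IncuCyte confluency was under 70% of agonist controls in both mask sets.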
# [2] = tested on: RAW-Dual; test: NF-kB SEAP reporter activity, fold change vs agonist alone; cytotoxicity flag (confluency mask): cytotoxic (confluency <70% of control); higher = enhanced NF-kB activity
# Procedure, shortened: as §1
# [3] = tested on: RAW-Dual; test: NF-kB SEAP reporter activity, fold change vs agonist alone; cytotoxicity flag (confluency mask): not cytotoxic; higher = enhanced NF-kB activity
# Procedure, shortened: as §1
# [4] = agonist: ODN 1826 (TLR9) 0.5 ug/mL
# [5] = agonist: Pam2CSK4 (TLR2/6) 0.1 ug/mL
# [6] = agonist: Pam3CSK4 (TLR2/1) 0.1 ug/mL
# [7] = cytotoxicity flag (confluency mask): not cytotoxic, agonist: Imiquimod (TLR7) […]
# [8] = cytotoxicity flag (confluency mask): not cytotoxic, agonist: MPLA (TLR4) […]
structure (smiles),measurement,setting,value
COc1ccc2cc1Oc1ccc(cc1)CC1c3cc(c(OC)cc3CCN1C)Oc1c(O)c(OC)cc3c1C(C2)N(C)CC3 (centres undefined),NF-kB SEAP reporter activity,"[1]; cytotoxicity flag (confluency mask): cytotoxic (confluency <70% of control), agonist: Imiquimod (TLR7) […]",0.618
same,NF-kB SEAP reporter activity,"[1]; cytotoxicity flag (confluency mask): cytotoxic (confluency <70% of control), agonist: MPLA (TLR4) […]",2.39
COc1ccc2cc1Oc1ccc(cc1)CC1c3cc(c(OC)cc3CCN1C)Oc1c(O)c(OC)cc3c1C(C2)N(C)CC3 (centres undefined) (library stock concentration (final ~1000-fold dilution): 10 mM),NF-kB SEAP reporter activity,[2]; agonist: LPS (TLR4) 0.1 ug/mL,1.81
same,NF-kB SEAP reporter activity,[2]; [4],0.241
same,NF-kB SEAP reporter activity,[2]; [5],2.15
same,NF-kB SEAP reporter activity,[2]; [6],1.31
O=C1C(CCC(O)c2ccc(F)cc2)C(c2ccc(O)cc2)N1c1ccc(F)cc1 (centres undefined) (library stock concentration (final ~1000-fold dilution): 10 mM),NF-kB SEAP reporter activity,[3]; agonist: LPS (TLR4) 0.1 ug/mL,1.42
same,NF-kB SEAP reporter activity,[3]; [4],0.665
same,NF-kB SEAP reporter activity,[3]; [5],0.889
same,NF-kB SEAP reporter activity,[3]; [6],0.589
O=C1C(CCC(O)c2ccc(F)cc2)C(c2ccc(O)cc2)N1c1ccc(F)cc1 (centres undefined),NF-kB SEAP reporter activity,[1]; [7],0.952
same,NF-kB SEAP reporter activity,[1]; [8],1.38
CC1(C)SC2CC(=O)N2C1C(=O)OCOC(=O)C1N2C(=O)C(NC(=O)C(N)c3ccccc3)C2S(=O)(=O)C1(C)C.Cc1ccc(S(=O)(=O)O)cc1 (centres undefined) (library stock concentration (final ~1000-fold dilution): 10 mM),NF-kB SEAP reporter activity,[3]; agonist: LPS (TLR4) 0.1 ug/mL,1.26
same,NF-kB SEAP reporter activity,[3]; [4],0.797
same,NF-kB SEAP reporter activity,[3]; [5],1.02
same,NF-kB SEAP reporter activity,[3]; [6],0.873
CC1(C)SC2CC(=O)N2C1C(=O)OCOC(=O)C1N2C(=O)C(NC(=O)C(N)c3ccccc3)C2S(=O)(=O)C1(C)C.Cc1ccc(S(=O)(=O)O)cc1 (centres undefined),NF-kB SEAP reporter activity,[1]; [8],1.02
CN1C(CC(=O)c2ccccc2)CCCC1CC(O)c1ccccc1.Cl (centres undefined),NF-kB SEAP reporter activity,[1]; [7],0.779
same,NF-kB SEAP reporter activity,[1]; [8],0.909
CN1C(CC(=O)c2ccccc2)CCCC1CC(O)c1ccccc1.Cl (centres undefined) (library stock concentration (final ~1000-fold dilution): 10 mM),NF-kB SEAP reporter activity,[3]; agonist: LPS (TLR4) 0.1 ug/mL,1.18
same,NF-kB SEAP reporter activity,[3]; [4],0.669
same,NF-kB SEAP reporter activity,[3]; [5],0.9
same,NF-kB SEAP reporter activity,[3]; [6],1.15
O=C(O)CN(CC(=O)O)c1ccccc1OCCOc1ccccc1N(CC(=O)O)CC(=O)O,NF-kB SEAP reporter activity,[1]; [7],0.994
same,NF-kB SEAP reporter activity,[1]; [8],1.01
O=C(O)CN(CC(=O)O)c1ccccc1OCCOc1ccccc1N(CC(=O)O)CC(=O)O (library stock concentration (final ~1000-fold dilution): 10 mM),NF-kB SEAP reporter activity,[3]; agonist: LPS (TLR4) 0.1 ug/mL,1
same,NF-kB SEAP reporter activity,[3]; [4],0.989
same,NF-kB SEAP reporter activity,[3]; [5],1.04
same,NF-kB SEAP reporter activity,[3]; [6],0.872
CN1C2=C3N=c4ccccc4=C3CCN2C(=O)c2ccccc21.Cl,NF-kB SEAP reporter activity,[1]; [7],0.969
same,NF-kB SEAP reporter activity,[1]; [8],0.999
CN1C2=C3N=c4ccccc4=C3CCN2C(=O)c2ccccc21.Cl (library stock concentration (final ~1000-fold dilution): 10 mM),NF-kB SEAP reporter activity,[3]; agonist: LPS (TLR4) 0.1 ug/mL,1.21
same,NF-kB SEAP reporter activity,[3]; [4],0.594
same,NF-kB SEAP reporter activity,[3]; [5],1.28
same,NF-kB SEAP reporter activity,[3]; [6],1.1
CCS(=O)(=O)N1CC(CC#N)(n2cc(-c3ncnc4[nH]ccc34)cn2)C1 (library stock concentration (final ~1000-fold dilution): 10 mM),NF-kB SEAP reporter activity,[3]; agonist: LPS (TLR4) 0.1 ug/mL,1.65 and 0.788
same,NF-kB SEAP reporter activity,[3]; [4],1.96 and 2.12
same,NF-kB SEAP reporter activity,[3]; [5],1.19 and 1.64
same,NF-kB SEAP reporter activity,[3]; [6],1.77 and 2.42
N#CCC1(n2cc(-c3ncnc4[nH]ccc34)cn2)CN(C2CCN(C(=O)c3ccnc(C(F)(F)F)c3F)CC2)C1,NF-kB SEAP reporter activity,[1]; [7],0.89
same,NF-kB SEAP reporter activity,[1]; [8],0.922
N#CCC1(n2cc(-c3ncnc4[nH]ccc34)cn2)CN(C2CCN(C(=O)c3ccnc(C(F)(F)F)c3F)CC2)C1 (library stock concentration (final ~1000-fold dilution): 10 mM),NF-kB SEAP reporter activity,[3]; agonist: LPS (TLR4) 0.1 ug/mL,0.591
same,NF-kB SEAP reporter activity,[3]; [4],1.09
same,NF-kB SEAP reporter activity,[3]; [5],1.11
same,NF-kB SEAP reporter activity,[3]; [6],1.03
N#CCC(C1CCCC1)n1cc(-c2ncnc3[nH]ccc23)cn1 (centres undefined) (library stock concentration (final ~1000-fold dilution): 10 mM),NF-kB SEAP reporter activity,[3]; agonist: LPS (TLR4) 0.1 ug/mL,0.995 and 0.96 and 0.998
same,NF-kB SEAP reporter activity,[3]; [4],2.7 and 1.88 and 2.86
same,NF-kB SEAP reporter activity,[3]; [5],1.81 and 1.49 and 1.69
same,NF-kB SEAP reporter activity,[3]; [6],2.14 and 2.16 and 2.67
